In ChEMBL document CHEMBL4513149, “CO-ADD screening of MMV (CH) - MMV compounds” (2021):
Measured potencies and affinities stand elsewhere.

Legend:
[1] = system: Staphylococcus aureus; details: Concentration 20 uM; ASSAY_TEST Inhibition of Bacterial Growth; detection method Absorption (OD600); MEDIA CAMHB; plate type 384well; NBS; CORNING #3640; time 18 hr
[2] = system: Escherichia coli; details: Concentration 20 uM; ASSAY_TEST Inhibition of Bacterial Growth; detection method Absorption (OD600); MEDIA CAMHB; plate type 384well; NBS; CORNING #3640; time 18 hr

## CCOC(=O)c1cc(-c2csc(Nc3c(C)cc(C)cc3C)n2)on1
[1]
  Inhibition: 5.55%
[2]
  Inhibition: 5.47%

## O=C(NCCN1CCCC1)c1cc(NCCCCN2CCC(F)(F)CC2)nc2ccc(Cl)cc12
[1]
  Inhibition: 22.5%
[2]
  Inhibition: 8.02%

## FC(F)(F)c1ccc(N(c2cccnc2)C2CCN(c3ccc(C(F)(F)F)cn3)CC2)cc1
[1]
  Inhibition: 14.25%
[2]
  Inhibition: 5.86%

## O=C(NCc1cc(Cl)cc(Cl)c1)c1c(C(F)(F)F)nc2ccccn12
[1]
  Inhibition: 22.39%
[2]
  Inhibition: 10.43%

## CC(C)NCC(=O)Nc1cccc(C(=O)Nc2cccc(C(F)(F)F)c2)c1
[1]
  Inhibition: 3.81%
[2]
  Inhibition: -2.15%

## CC1(C)Cc2c(c(N3CCOCC3)nc3snc(Br)c23)CO1
[1]
  Inhibition: 19.87%
[2]
  Inhibition: 4.52%

## N#Cc1ccc(-c2ccc(OCC(N)=O)cc2)cc1
[1]
  Inhibition: 6.41%
[2]
  Inhibition: -3.93%

## Cc1nc(-c2ccccn2)nc(NCCc2ccc(S(C)(=O)=O)cc2)c1Cl
[1]
  Inhibition: 4.78%
[2]
  Inhibition: -2.55%

## O=C(c1ccc(F)cc1)N(CCNc1ccccc1)c1ccccc1
[1]
  Inhibition: 14.62%
[2]
  Inhibition: 8.4%

## O=C(NCCc1c[nH]c2ccccc12)c1cc2ccccc2oc1=O
[1]
  Inhibition: 13.99%
[2]
  Inhibition: 9.41%

## COc1cc(-c2cc(-c3ccc(S(C)(=O)=O)cc3)cnc2N)ccc1O
[1]
  Inhibition: 12.87%
[2]
  Inhibition: 6.84%

## Cc1noc(C)c1C(=O)N1CCCC(c2[nH]c3c(C)cccc3c2-c2ccncc2)C1 (configuration not stated)
[1]
  Inhibition: 19.72%
[2]
  Inhibition: 12.41%

## CCOc1ccc2cc(-c3nn(C(C)(C)C)c(N)c3C(N)=O)cnc2c1.Cl
[1]
  Inhibition: 14.66%
[2]
  Inhibition: 7.93%

## O=C(Nc1nc(-c2ccccn2)cs1)c1cncn1-c1ccccc1
[1]
  Inhibition: 8.38%
[2]
  Inhibition: 5.73%

## CCN(CC)S(=O)(=O)c1ccc(Cl)c(C(=O)Nc2ccc3nc(C)sc3c2)c1
[1]
  Inhibition: 2.16%
[2]
  Inhibition: 0.28%

## CN(C)c1cc(NC(=O)Nc2ccccc2)c2ccccc2n1
[1]
  Inhibition: 12.79%
[2]
  Inhibition: 6.08%

## CN1CCCN(C(c2ccccc2)c2ccc(Cl)cc2)CC1 (configuration not stated) [HOMOCHLORCYCLIZINE]
[1]
  Inhibition: 14.31%
[2]
  Inhibition: 4.77%

## Cc1cc(Nc2ccc(C(F)(F)F)cc2)n2ccnc2n1
[1]
  Inhibition: 20.89%
[2]
  Inhibition: 9.89%

## CC(C)(C(=O)Nc1ccc(F)cc1)n1cc(-c2ccccc2F)cn1
[1]
  Inhibition: 21.36%
[2]
  Inhibition: 9.99%

## O=C(C1CCN(c2nnc(-n3cccc3)s2)CC1)N1CCC(Cc2ccccc2)CC1
[1]
  Inhibition: 17.77%
[2]
  Inhibition: 6.98%

## O=C1[C@@H](Oc2ccccc2)[C@@H](c2ccc(Cl)cc2)N1CCn1cnc2c(NCc3ccccc3)ncnc21
[1]
  Inhibition: -4.13%
[2]
  Inhibition: 1.08%

## CCC(Sc1nc2ccccc2o1)C(=O)Nc1nccs1 (configuration not stated)
[1]
  Inhibition: 18.2%
[2]
  Inhibition: 11.9%

## Cc1cc(NCC(C)C)c2[nH]nc(-c3ccccc3)c2n1
[1]
  Inhibition: 14.44%
[2]
  Inhibition: 8.23%

## CC(C)(C)OC(=O)N1CCC(Cn2nc(-c3cnc4ccccc4c3)c3c(N)ncnc32)CC1
[1]
  Inhibition: 18.54%
[2]
  Inhibition: 10.38%

## Cn1ncc2c(N3CCOCC3)nc(NCCc3c[nH]c4ccccc34)nc21 [TDR79432]
[1]
  Inhibition: 12.92%
[2]
  Inhibition: -1.67%

## Cc1ccc(S(=O)(=O)n2cc(-c3ccnc(N)c3)c3cc(Br)cnc32)cc1
[1]
  Inhibition: 9.7%
[2]
  Inhibition: -3.65%

## CC(C)/N=c1\cc2n(-c3ccc(Cl)cc3)c3ccccc3nc-2cc1Nc1ccc(Cl)cc1 [CLOFAZIMINE]
[1]
  Inhibition: 59.44%
[2]
  Inhibition: 9.66%

## COc1ccc(C(=N)N)cc1-c1cn(-c2ccc(C(=N)N)cc2)nn1.Cl.Cl
[1]
  Inhibition: 4.09%
[2]
  Inhibition: 2.37%

## N#Cc1nc(-c2ccccc2)oc1S(=O)(=O)c1ccc(Cl)cc1
[1]
  Inhibition: 8.62%
[2]
  Inhibition: 6.48%

## C[C@H](c1ccc2c(c1)CCCC2)N(C)c1ncc2c(N)nc(N)nc2n1
[1]
  Inhibition: 64.04%
[2]
  Inhibition: 11.2%

## CS(=O)(=O)N1CCC(CCn2nc(Cc3cccc4ccccc34)c3c(N)ncnc32)CC1
[1]
  Inhibition: 11.8%
[2]
  Inhibition: -2.01%
